Experimental data: the supplement of paper PMC12067093, “Discovery and optimisation of a covalent ligand for TRIM25 and its application to targeted protein ubiquitination” (Chemical Science, 2025)
About 21,000 targets were measured; listed, in parts, are those with the largest changes and a random draw of the rest.
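Further: competitive chemoproteomic profiling in live THP-1 cells with an iodoacetamide desthiobiotin (IA-DTB) probe, comparing probe-labelled peptide intensities in compound-treated cells against DMSO-treated controls.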

UniProt Q9Y2H2, sequence (Q9Y2H2 whole entry, looked up): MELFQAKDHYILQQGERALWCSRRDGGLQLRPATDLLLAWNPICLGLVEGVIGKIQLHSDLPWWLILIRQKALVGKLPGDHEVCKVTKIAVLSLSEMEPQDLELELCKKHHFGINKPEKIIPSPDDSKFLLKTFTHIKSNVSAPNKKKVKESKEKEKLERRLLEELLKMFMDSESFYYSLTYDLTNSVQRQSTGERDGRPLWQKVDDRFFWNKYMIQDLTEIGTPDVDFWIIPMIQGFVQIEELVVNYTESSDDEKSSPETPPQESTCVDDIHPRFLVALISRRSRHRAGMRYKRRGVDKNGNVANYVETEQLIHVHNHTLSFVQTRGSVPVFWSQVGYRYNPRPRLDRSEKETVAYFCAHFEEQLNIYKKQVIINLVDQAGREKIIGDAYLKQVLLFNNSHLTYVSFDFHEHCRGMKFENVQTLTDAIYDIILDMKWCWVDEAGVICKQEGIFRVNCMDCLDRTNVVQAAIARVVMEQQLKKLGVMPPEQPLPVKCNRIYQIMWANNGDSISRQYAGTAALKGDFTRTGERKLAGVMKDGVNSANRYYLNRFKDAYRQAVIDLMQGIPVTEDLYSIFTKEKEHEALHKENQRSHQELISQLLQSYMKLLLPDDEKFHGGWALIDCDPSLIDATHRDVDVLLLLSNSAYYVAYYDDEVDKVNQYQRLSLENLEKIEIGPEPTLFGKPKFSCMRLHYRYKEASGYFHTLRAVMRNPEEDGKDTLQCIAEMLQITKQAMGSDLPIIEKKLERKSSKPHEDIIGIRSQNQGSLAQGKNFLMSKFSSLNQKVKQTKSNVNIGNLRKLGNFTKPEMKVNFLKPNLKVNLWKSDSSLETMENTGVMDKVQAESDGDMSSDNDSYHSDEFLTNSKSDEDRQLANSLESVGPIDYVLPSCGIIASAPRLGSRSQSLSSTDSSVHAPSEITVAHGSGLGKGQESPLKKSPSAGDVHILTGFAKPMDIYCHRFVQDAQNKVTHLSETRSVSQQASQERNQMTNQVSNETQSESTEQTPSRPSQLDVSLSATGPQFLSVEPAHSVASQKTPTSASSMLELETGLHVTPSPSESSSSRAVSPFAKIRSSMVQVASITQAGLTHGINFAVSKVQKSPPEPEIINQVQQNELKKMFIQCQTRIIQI
UniProt P26440, sequence (P26440 whole entry, looked up): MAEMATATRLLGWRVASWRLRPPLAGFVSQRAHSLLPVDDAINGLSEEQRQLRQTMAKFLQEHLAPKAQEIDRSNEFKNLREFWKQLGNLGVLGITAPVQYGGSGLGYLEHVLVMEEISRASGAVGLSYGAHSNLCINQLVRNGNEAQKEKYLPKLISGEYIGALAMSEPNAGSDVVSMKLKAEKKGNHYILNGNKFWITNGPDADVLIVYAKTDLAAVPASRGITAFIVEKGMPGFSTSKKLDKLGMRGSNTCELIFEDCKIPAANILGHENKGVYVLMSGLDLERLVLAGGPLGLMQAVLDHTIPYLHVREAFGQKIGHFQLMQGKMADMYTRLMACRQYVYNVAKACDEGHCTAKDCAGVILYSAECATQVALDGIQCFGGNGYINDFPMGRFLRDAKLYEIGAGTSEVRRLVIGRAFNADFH
UniProt Q5JSJ4, sequence (Q5JSJ4 whole entry): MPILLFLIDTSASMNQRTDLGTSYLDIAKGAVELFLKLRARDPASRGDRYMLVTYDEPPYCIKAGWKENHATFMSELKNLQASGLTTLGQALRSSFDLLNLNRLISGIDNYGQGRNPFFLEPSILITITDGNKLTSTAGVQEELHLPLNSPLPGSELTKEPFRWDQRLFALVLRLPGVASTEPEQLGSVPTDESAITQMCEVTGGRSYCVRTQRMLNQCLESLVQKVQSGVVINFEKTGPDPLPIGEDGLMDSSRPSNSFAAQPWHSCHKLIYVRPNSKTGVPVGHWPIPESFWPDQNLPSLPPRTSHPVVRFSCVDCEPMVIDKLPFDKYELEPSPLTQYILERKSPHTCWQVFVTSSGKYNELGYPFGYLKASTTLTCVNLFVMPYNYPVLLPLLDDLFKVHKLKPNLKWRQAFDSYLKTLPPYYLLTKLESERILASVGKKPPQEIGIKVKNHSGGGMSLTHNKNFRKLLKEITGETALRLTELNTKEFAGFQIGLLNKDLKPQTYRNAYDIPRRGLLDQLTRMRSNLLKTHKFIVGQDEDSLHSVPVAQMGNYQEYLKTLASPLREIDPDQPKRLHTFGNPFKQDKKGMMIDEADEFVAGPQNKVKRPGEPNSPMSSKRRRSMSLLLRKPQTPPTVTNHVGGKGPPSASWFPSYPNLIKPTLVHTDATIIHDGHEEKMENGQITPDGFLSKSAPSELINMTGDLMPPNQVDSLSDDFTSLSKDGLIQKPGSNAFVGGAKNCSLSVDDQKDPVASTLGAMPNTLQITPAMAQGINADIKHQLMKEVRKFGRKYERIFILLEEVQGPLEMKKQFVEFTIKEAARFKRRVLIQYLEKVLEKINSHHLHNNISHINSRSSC
UniProt Q14807, sequence (Q14807 whole entry, looked up): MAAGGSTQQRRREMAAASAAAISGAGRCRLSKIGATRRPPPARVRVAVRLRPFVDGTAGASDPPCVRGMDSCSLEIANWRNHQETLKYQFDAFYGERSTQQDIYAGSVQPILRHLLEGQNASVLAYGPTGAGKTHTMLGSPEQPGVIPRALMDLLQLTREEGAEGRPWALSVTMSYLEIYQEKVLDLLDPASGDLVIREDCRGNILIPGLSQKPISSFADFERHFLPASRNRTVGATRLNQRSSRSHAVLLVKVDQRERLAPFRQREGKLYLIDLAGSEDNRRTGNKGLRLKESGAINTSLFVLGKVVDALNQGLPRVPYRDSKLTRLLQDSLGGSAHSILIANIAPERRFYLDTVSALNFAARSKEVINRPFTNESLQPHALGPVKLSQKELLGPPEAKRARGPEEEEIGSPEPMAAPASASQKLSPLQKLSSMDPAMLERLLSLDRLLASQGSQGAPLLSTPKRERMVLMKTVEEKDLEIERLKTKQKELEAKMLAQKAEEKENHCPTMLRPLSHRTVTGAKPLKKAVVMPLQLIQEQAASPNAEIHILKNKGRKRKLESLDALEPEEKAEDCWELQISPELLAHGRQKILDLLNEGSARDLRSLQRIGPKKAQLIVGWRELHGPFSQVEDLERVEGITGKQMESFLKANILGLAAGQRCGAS
UniProt O60711, sequence (O60711 whole entry, looked up): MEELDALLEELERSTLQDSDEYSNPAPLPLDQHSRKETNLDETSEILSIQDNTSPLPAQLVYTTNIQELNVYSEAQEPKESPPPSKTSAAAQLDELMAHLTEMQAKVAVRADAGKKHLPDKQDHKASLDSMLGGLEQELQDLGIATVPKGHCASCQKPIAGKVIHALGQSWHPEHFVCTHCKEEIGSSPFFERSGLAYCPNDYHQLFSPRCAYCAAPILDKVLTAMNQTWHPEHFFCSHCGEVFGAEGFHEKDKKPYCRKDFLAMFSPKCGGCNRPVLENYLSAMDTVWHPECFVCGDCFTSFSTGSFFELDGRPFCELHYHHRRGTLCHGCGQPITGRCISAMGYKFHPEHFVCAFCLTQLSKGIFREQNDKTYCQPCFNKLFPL
UniProt Q53HC5, sequence (Q53HC5 whole entry, looked up): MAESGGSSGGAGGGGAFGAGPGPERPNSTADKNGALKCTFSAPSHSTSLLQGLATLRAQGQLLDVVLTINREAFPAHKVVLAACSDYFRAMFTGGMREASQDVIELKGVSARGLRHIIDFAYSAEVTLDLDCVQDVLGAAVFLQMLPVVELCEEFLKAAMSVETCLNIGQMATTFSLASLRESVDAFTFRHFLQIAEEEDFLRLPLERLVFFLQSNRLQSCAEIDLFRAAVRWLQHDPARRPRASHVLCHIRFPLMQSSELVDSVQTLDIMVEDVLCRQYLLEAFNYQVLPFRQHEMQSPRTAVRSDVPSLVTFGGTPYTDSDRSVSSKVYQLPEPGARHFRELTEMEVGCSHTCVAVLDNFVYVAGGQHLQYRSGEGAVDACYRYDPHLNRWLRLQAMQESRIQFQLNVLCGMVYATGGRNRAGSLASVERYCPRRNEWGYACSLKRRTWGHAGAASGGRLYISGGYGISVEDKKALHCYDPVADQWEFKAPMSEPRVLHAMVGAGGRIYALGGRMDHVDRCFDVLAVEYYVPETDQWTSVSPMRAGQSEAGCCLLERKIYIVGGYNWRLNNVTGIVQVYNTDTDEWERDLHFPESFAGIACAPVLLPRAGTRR
UniProt Q8TDW0, sequence (Q8TDW0 whole entry, looked up): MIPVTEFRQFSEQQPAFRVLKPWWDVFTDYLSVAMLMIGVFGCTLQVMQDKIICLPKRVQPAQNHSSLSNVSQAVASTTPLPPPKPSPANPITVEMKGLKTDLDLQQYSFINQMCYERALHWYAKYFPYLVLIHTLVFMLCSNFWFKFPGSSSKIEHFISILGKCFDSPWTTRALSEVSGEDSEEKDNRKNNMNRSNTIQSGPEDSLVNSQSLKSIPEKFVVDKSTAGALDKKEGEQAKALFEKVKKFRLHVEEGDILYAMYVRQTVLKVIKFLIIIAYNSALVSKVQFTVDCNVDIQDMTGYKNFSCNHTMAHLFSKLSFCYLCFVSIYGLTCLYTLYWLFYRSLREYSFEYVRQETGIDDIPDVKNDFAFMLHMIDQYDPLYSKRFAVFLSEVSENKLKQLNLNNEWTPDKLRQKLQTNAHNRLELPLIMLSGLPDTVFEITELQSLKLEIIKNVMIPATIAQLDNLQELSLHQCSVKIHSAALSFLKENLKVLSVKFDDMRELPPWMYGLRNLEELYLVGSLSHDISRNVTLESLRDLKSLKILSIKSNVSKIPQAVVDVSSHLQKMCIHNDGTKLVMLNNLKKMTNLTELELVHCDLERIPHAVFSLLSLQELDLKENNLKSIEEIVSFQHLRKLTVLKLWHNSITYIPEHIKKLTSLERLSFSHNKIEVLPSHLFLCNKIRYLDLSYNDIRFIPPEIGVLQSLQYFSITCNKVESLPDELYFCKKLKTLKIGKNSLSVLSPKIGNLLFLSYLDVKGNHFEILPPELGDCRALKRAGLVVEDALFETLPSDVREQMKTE

These targets were tested with CC1Cc2ccccc2N1C(=O)C1CCCN(C1)C(=O)CCl (mixture of isomers) [TRIM25 ligand 11 (diastereomer mixture)] (assay: probe-labelled cysteine peptide fold change vs DMSO (competition) (log2 fold change); higher = less target engagement (more negative = stronger competition)). Conditions: 10 µM; THP-1; incubation time: 4 h.
With “IGF2R_P11717_1783_TSECDFVFEWETPVVCPDEVR (UniProt P11717)” the “probe-labelled cysteine peptide fold change” value was -0.144.
“IGF2R_P11717_149_TLGTPEFVTATECVHYFEWR (UniProt P11717)” was tested, and the “probe-labelled cysteine peptide fold change” value was -0.0703.
For “LPXN_O60711_155_GHCASCQK (UniProt O60711)”, the “probe-labelled cysteine peptide fold change” value was 0.00581.
“KLHL26_Q53HC5_383_SGEGAVDACYR (UniProt Q53HC5)” was tested, and the “probe-labelled cysteine peptide fold change” value was 0.33.
For “IRF3_Q14653_267_HVLSCLGGGLALWR (UniProt Q14653)”, the “probe-labelled cysteine peptide fold change” value was -0.17.
“ITSN2_Q9NZM3_1429_ENSDRLEWIQAHVQCEGLAEQLIFNSLTNCLGPR (UniProt Q9NZM3)” was tested, and the “probe-labelled cysteine peptide fold change” value was -0.507.
With “KNTC1_P50748_911_IIDLIDREQGEDCLLLLK (UniProt P50748)” the “probe-labelled cysteine peptide fold change” value was 0.282.
With “LANCL2_Q9NS86_367_GYGICHGTAGNGYSFLSLYR (UniProt Q9NS86)” the “probe-labelled cysteine peptide fold change” value was 0.0845.
With “KPNA1_P52294_424_YLVELGCIK (UniProt P52294)” the “probe-labelled cysteine peptide fold change” value was 0.213.
With “ITGB2_P05107_386_VTYDSFCSNGVTHR (UniProt P05107)” the “probe-labelled cysteine peptide fold change” value was 0.0533.
With “INPP5F_Q9Y2H2_725_DTLQCIAEMLQITK (UniProt Q9Y2H2)” the “probe-labelled cysteine peptide fold change” value was 0.173.
“LGALS1_P09382_3_ACGLVASNLNLKPGECLR (UniProt P09382)” was tested, and the “probe-labelled cysteine peptide fold change” value was -0.0986.
With “KIF22_Q14807_201_VLDLLDPASGDLVIREDCR (UniProt Q14807)” the “probe-labelled cysteine peptide fold change” value was -0.154.
“KDM3A_Q9Y4C1_814_PACPASTSPLNWLADLTSGNVNK (UniProt Q9Y4C1)” was tested, and the “probe-labelled cysteine peptide fold change” value was 0.0136.
In the case of “IVD_P26440_136_ASGAVGLSYGAHSNLCINQLVR (UniProt P26440)”, the “probe-labelled cysteine peptide fold change” value is reported as 0.0597.
In the case of “IARS2_Q9NSE4_819_SCQTALVEILDVIVR (UniProt Q9NSE4)”, the “probe-labelled cysteine peptide fold change” value is reported as 0.153.
With “INTS6L_Q5JSJ4_745_NCSLSVDDQK (UniProt Q5JSJ4)” the “probe-labelled cysteine peptide fold change” value was 0.156.
In the case of “LIG3_P49916_499_KCPNGMFSEIKYDGER (UniProt P49916)”, the “probe-labelled cysteine peptide fold change” value is reported as 0.24.
In the case of “KIAA1958_Q8N8K9_246_PKPQTHAGPSCVGSAK (UniProt Q8N8K9)”, the “probe-labelled cysteine peptide fold change” value is reported as -0.0886.
With “LRRC8C_Q8TDW0_599_MTNLTELELVHCDLER (UniProt Q8TDW0)” the “probe-labelled cysteine peptide fold change” value was 0.076.
“IKBKB_O14920_524_EMEQAVELCGR (UniProt O14920)” was tested, and the “probe-labelled cysteine peptide fold change” value was 0.182.
For “KIF3A_Q9Y496_230_SHAIFTITIECSEK (UniProt Q9Y496)”, the “probe-labelled cysteine peptide fold change” value was 0.112.
“LIMS1_P48059_193+196_MGVPICGACR (UniProt P48059)” was tested, and the “probe-labelled cysteine peptide fold change” value was -0.089.
With “ITGB2_P05107_481_NCECQTQGR (UniProt P05107)” the “probe-labelled cysteine peptide fold change” value was -0.17.
“LIMS3_P0CW19-2_121+132_KYCEHDFQMLFAPCCHQCGEFIIGR<|>LIMS1_P48059_59+70_KYCEHDFQMLFAPCCHQCGEFIIGR (UniProt P48059+P0CW19)” was tested, and the “probe-labelled cysteine peptide fold change” value was -0.18.
For “LGALS1_P09382_17_ACGLVASNLNLKPGECLR (UniProt P09382)”, the “probe-labelled cysteine peptide fold change” value was -0.0469.

Same assay, conditions: 50 µM; THP-1; incubation time: 4 h
With “IGF2R_P11717_1783_TSECDFVFEWETPVVCPDEVR (UniProt P11717)” the “probe-labelled cysteine peptide fold change” value was -0.672.
In the case of “IGF2R_P11717_149_TLGTPEFVTATECVHYFEWR (UniProt P11717)”, the “probe-labelled cysteine peptide fold change” value is reported as -0.305.
With “LPXN_O60711_155_GHCASCQK (UniProt O60711)” the “probe-labelled cysteine peptide fold change” value was 0.145.
“KLHL26_Q53HC5_383_SGEGAVDACYR (UniProt Q53HC5)” was tested, and the “probe-labelled cysteine peptide fold change” value was 0.211.
In the case of “IRF3_Q14653_267_HVLSCLGGGLALWR (UniProt Q14653)”, the “probe-labelled cysteine peptide fold change” value is reported as 0.346.
“ITSN2_Q9NZM3_1429_ENSDRLEWIQAHVQCEGLAEQLIFNSLTNCLGPR (UniProt Q9NZM3)” was tested, and the “probe-labelled cysteine peptide fold change” value was -0.633.
In the case of “KNTC1_P50748_911_IIDLIDREQGEDCLLLLK (UniProt P50748)”, the “probe-labelled cysteine peptide fold change” value is reported as 0.137.
With “LANCL2_Q9NS86_367_GYGICHGTAGNGYSFLSLYR (UniProt Q9NS86)” the “probe-labelled cysteine peptide fold change” value was -0.0445.
“KPNA1_P52294_424_YLVELGCIK (UniProt P52294)” was tested, and the “probe-labelled cysteine peptide fold change” value was 0.184.
In the case of “ITGB2_P05107_386_VTYDSFCSNGVTHR (UniProt P05107)”, the “probe-labelled cysteine peptide fold change” value is reported as -0.0395.
With “INPP5F_Q9Y2H2_725_DTLQCIAEMLQITK (UniProt Q9Y2H2)” the “probe-labelled cysteine peptide fold change” value was 0.242.
In the case of “LGALS1_P09382_3_ACGLVASNLNLKPGECLR (UniProt P09382)”, the “probe-labelled cysteine peptide fold change” value is reported as -0.246.
With “KIF22_Q14807_201_VLDLLDPASGDLVIREDCR (UniProt Q14807)” the “probe-labelled cysteine peptide fold change” value was -0.158.
In the case of “KDM3A_Q9Y4C1_814_PACPASTSPLNWLADLTSGNVNK (UniProt Q9Y4C1)”, the “probe-labelled cysteine peptide fold change” value is reported as -0.377.
In the case of “IVD_P26440_136_ASGAVGLSYGAHSNLCINQLVR (UniProt P26440)”, the “probe-labelled cysteine peptide fold change” value is reported as -0.151.
For “IARS2_Q9NSE4_819_SCQTALVEILDVIVR (UniProt Q9NSE4)”, the “probe-labelled cysteine peptide fold change” value was -0.107.
In the case of “INTS6L_Q5JSJ4_745_NCSLSVDDQK (UniProt Q5JSJ4)”, the “probe-labelled cysteine peptide fold change” value is reported as -0.0158.
In the case of “LIG3_P49916_499_KCPNGMFSEIKYDGER (UniProt P49916)”, the “probe-labelled cysteine peptide fold change” value is reported as 0.59.
“KIAA1958_Q8N8K9_246_PKPQTHAGPSCVGSAK (UniProt Q8N8K9)” was tested, and the “probe-labelled cysteine peptide fold change” value was -0.293.
In the case of “LRRC8C_Q8TDW0_599_MTNLTELELVHCDLER (UniProt Q8TDW0)”, the “probe-labelled cysteine peptide fold change” value is reported as 0.0824.
“IKBKB_O14920_524_EMEQAVELCGR (UniProt O14920)” was tested, and the “probe-labelled cysteine peptide fold change” value was 0.0969.
In the case of “KIF3A_Q9Y496_230_SHAIFTITIECSEK (UniProt Q9Y496)”, the “probe-labelled cysteine peptide fold change” value is reported as -0.0259.
For “LIMS1_P48059_193+196_MGVPICGACR (UniProt P48059)”, the “probe-labelled cysteine peptide fold change” value was -0.114.
For “ITGB2_P05107_481_NCECQTQGR (UniProt P05107)”, the “probe-labelled cysteine peptide fold change” value was -0.216.
With “LIMS3_P0CW19-2_121+132_KYCEHDFQMLFAPCCHQCGEFIIGR<|>LIMS1_P48059_59+70_KYCEHDFQMLFAPCCHQCGEFIIGR (UniProt P48059+P0CW19)” the “probe-labelled cysteine peptide fold change” value was -0.291.
For “LGALS1_P09382_17_ACGLVASNLNLKPGECLR (UniProt P09382)”, the “probe-labelled cysteine peptide fold change” value was -0.0291.
